Luc counter = Kinase-Glo luciferase inhibition (counter-screen) | 0.28% of 200,000 active | Potency, µM (titrated, usually from 38.3 µM), inactives show at the highest dose activity change, negative = inhibition, usual class: inhibitors | Q27757 | Kinase-Glo luciferase, ATP luminescence, 8 min; also: % is scaled to controls: 0 for no effect and ±100 for the full control effect; nearly all actives have a fitted effect of over 60% in size
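Compound is pinned into ATP-containing buffer (10 uM ATP, imidazole pH 7.2, 7 mM MgCl2). Kinase-Glo luciferase reagent is then added. Light output is recorded following an 8-min room-temperature incubation.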
SMN2 splice enh = increases expression of the SMN2 splice variant. HEK293 SMN2-luciferase splicing reporter, luminescence, 30-36 h. Potency, µM (top dose mostly 46.1 µM), without a hit: at the highest dose activity change, positive = activation, usual class: activators. 2.8% of 210,000 active. AID 1458; also: % of control where 0% means no effect; nearly all actives have a fitted effect of over 55% in size
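HEK293 cells carry an SMN2 minigene-luciferase reporter in which exon 7 inclusion puts luciferase in frame. Cells were seeded at 2000 cells/well, attached for 10-12 hours, then exposed to compounds for 30-36 hours at 37C before ONE-Glo luminescence.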
NPC1 prom act = activators of NPC1 promoter; 2.4% of 320,000 active; Potency, µM (top dose mostly 9.22 µM), for inactives: at the highest dose activation, usual class: activators; Huh7 NPC1 promoter luciferase reporter, 24 h; also: % of control where 0% means no effect; nearly all actives have a fitted effect of over 60% in size
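Huh7 reporter cells (NPC1 promoter driving luciferase) are dosed with compound for 24 h at 37 °C, 5% CO2; luciferase detection reagent is then added and luminescence measured after 10 min at ambient temperature.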
FLuc modulator = inhibits or activates purified firefly luciferase, miR-21 counter-screen; P08659; Potency, µM (titrated, usually from 57.5 µM), without a hit: top-dose activity change, negative = inhibition, hits mostly inhibitors; purified FLuc, Km substrates, luminescence inhibition; 6.9% of 360,000 active;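 also: plate controls were vehicle for no effect and reference inhibitor for full effect; nearly all actives have a fitted effect of over 55% in size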
Target sequence (P08659 whole entry, looked up): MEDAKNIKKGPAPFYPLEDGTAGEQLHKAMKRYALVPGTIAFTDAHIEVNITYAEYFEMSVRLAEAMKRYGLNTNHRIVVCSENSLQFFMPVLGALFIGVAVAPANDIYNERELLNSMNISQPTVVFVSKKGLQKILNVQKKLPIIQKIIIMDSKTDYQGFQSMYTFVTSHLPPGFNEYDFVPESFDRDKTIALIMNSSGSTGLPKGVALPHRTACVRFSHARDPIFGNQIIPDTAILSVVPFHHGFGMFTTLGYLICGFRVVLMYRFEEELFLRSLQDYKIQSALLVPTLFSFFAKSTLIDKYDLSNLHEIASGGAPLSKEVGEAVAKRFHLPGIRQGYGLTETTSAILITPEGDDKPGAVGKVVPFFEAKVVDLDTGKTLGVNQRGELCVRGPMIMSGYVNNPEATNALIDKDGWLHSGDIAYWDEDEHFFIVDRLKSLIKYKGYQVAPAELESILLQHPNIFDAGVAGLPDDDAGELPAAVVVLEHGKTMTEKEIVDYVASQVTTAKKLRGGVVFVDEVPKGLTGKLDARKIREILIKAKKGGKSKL
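Purified P. pyralis luciferase (10nM final) with 10uM D-luciferin and 10uM ATP (Km levels) in 50mM Tris acetate pH 7.5, 10mM Mg acetate, 0.01% Tween-20, 0.05% BSA; qHTS 6-point titration, ~60 µM downward; luminescence read.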
Rab9 promoter act = Rab9 promoter activation; 2.8% of 320,000 active; Huh7 Rab9 promoter-luciferase reporter, luminescence, 24 h; Potency, µM (top dose mostly 9.22 µM), for the others: top-dose activation, negative = inhibition, usual class: activators; also: % of control where 0% means no effect; nearly all actives have a fitted effect of over 60% in size
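Rab9 promoter-driven luciferase in stably transfected Huh7 cells; 1500 cells/well rested 2 h, exposed to compound in DMSO for 24 h at 37 °C, 5% CO2. Luminescence read 10 min after adding luciferase reagent at ambient temperature.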
ELG1 genotox = inducers of genotoxicity in HEK293T ELG1-luciferase cells | HEK293T ELG1-luciferase reporter, luminescence, 16 h | Potency, µM (series often up to 46 µM), for the others: at the top dose activity change, positive = activation, usual class: activators | 1.3% of 330,000 active; also: % of control where 0% means no effect; nearly all actives have a fitted effect of over 60% in size
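Step 1: seed 2,000 HEK293T ELG1-luciferase cells per well. Step 2: add compound or DMSO, incubate 16 hr at 37 °C. Step 3: ONE-Glo, 30 min at room temperature, read luminescence.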
Active calls of the source: *; [ ] = another dose, or the depositor's remark. This is a sample that favours compounds with a hit; in the whole collection about 7.3% have one here. Calls follow the shape of the dose curve; as a rule, active = well fitted curve in the direction sought with a large enough effect; inconclusive = small, poorly fitted or top-dose-only effect, or another doubt; inactive = no such curve, though single readings can be large; an effect the other way counts as inactive or inconclusive. Potency is read from the fitted curve at half-maximal effect.

Screening CC(C)(C)NC(=S)Nc1ccc(Br)cc1 returned Luc counter -1.5%, SMN2 splice enh -21.8%, NPC1 prom act 6.3%, FLuc modulator 19µM*, Rab9 promoter act 15.1% and ELG1 genotox 1.9%.
O=C(N/N=C\c1ccc(F)cc1)c1ccc(Cn2cc(Br)c([N+](=O)[O-])n2)o1 was read as Luc counter -4.6%, SMN2 splice enh -14.3%, NPC1 prom act 3.7%, FLuc modulator 21.3µM*, Rab9 promoter act -3.4% and ELG1 genotox 3.2%.
For CCC1=Nc2ccccc2-c2nnc(SC)nc2O1 the results were Luc counter -3.6%, SMN2 splice enh 2µM*, NPC1 prom act -4.9%, FLuc modulator -2.0%, Rab9 promoter act 2.6% and ELG1 genotox -8.5%.
Screening COc1ccc(NCc2nnc(SCC(=O)Nc3cc(C)cc(C)c3)o2)cc1 returned Luc counter 0.7%, SMN2 splice enh -5.9%, NPC1 prom act 2.4%, FLuc modulator inconclusive, Rab9 promoter act 8.9% and ELG1 genotox 3.2%.
Screening O=C(CC1CCCCC1)Nc1ccc(-c2ccc3nncn3n2)cc1 returned Luc counter 0.0%, SMN2 splice enh -13.7%, NPC1 prom act -2.1%, FLuc modulator -0.6%, Rab9 promoter act 2.0% and ELG1 genotox 6.9%.
Screening COc1ccc(-n2ncc(N(C)n3cccc3)c(Cl)c2=O)cc1 returned NPC1 prom act 1.26µM*, FLuc modulator 4.78µM*, Rab9 promoter act 0.562µM* and ELG1 genotox inconclusive.
Screening CCC(C)NC(=O)c1cc(-c2cccc(OC)c2)on1 (centres undefined) returned SMN2 splice enh 11.2µM* and FLuc modulator 13.5µM*.
`Cc1cc(NC(=O)c2ccc(Cl)cc2Cl)no1` gave NPC1 prom act 1.41µM*, FLuc modulator 8.49µM*, Rab9 promoter act 2.82µM* and ELG1 genotox inconclusive.
COc1ccc(C(=O)CSc2nc(C)cc(=O)[nH]2)cc1 was read as Luc counter -1.5%, SMN2 splice enh 15.5%, NPC1 prom act 1.2%, FLuc modulator -1.4%, Rab9 promoter act 1.1% and ELG1 genotox 4.2%.
`COc1cccc(-c2cc(C(=O)NN3CCOCC3)c3ccccc3n2)c1` gave Luc counter 1.4%, SMN2 splice enh 8.8%, NPC1 prom act 0.4%, FLuc modulator -13.3%, Rab9 promoter act 3.1% and ELG1 genotox -3.0%.
`Fc1ccc(-c2cn3cc(Cc4ccc(Cl)cc4)sc3n2)cc1` gave SMN2 splice enh 3.16µM* and FLuc modulator 3.01µM*.
CCOC(=O)N1CCC(Nc2ncnc3c2cnn3-c2ccc(Cl)cc2)CC1 was read as Luc counter -3.0%, SMN2 splice enh 7.9%, NPC1 prom act inconclusive, FLuc modulator inconclusive, Rab9 promoter act inconclusive and ELG1 genotox 11.6µM*.
`COc1ccc(NC(=O)c2cc(-c3ccc(OC)c(OC)c3)nc3ccccc23)c(OC)c1` gave NPC1 prom act 13.8%, FLuc modulator 7.57µM*, Rab9 promoter act 18.1% and ELG1 genotox -0.1%.
`Cc1ccc(OCC(=O)N/N=C\c2cccn2C)c([N+](=O)[O-])c1` gave NPC1 prom act 5.5%, FLuc modulator 10.7µM*, Rab9 promoter act 14.9% and ELG1 genotox 10.5%.
For CC(C)Sc1ncc(Cl)c(C(=O)Nc2ccc(S(=O)(=O)N3CCCCC3C)cc2)n1 (centres undefined) the results were SMN2 splice enh 46.0% and FLuc modulator 0.7%.
Screening CCN(C(=O)c1nn(-c2ccc(OC)c(Cl)c2)c(=O)c2c1c1ccccc1n2C)c1cc(OC)ccc1OC returned SMN2 splice enh 4.1% and FLuc modulator -2.5%.
For CC1CCN(C(=O)C(C)Sc2nc(-c3ccccc3)cc(C(F)(F)F)n2)CC1 (centres undefined) the results were Luc counter -4.4%, SMN2 splice enh -19.6%, NPC1 prom act -4.9%, FLuc modulator -7.2%, Rab9 promoter act -2.0% and ELG1 genotox -10.6%.
`O=C(NCCN1C(=O)C2C3C=CC(C3)C2C1=O)Nc1ccccc1` (centres undefined) gave Luc counter 6.5%, SMN2 splice enh -12.5%, NPC1 prom act 2.7%, FLuc modulator -6.5%, Rab9 promoter act 1.5% and ELG1 genotox 11.5%.
